Measurements: PubChem BioAssay AID624352 (Sanford-Burnham Center for Chemical Genomics, 2012)
The whole screen tested about 360,000 compounds, of which about 2,600 (0.72%) were called active. This excerpt belongs to a sample that is enriched for actives. Values without a mark were called inactive.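 The calls were made as follows: active = inhibition of the luminescence signal of 40% or more relative to plate controls, in a single-dose primary screen at 18.75 µM; inactive = the rest.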

Experiment: HIF-2a reporter inhibitors, primary screen, luminescence, 786-0 RCC cells (AID 624352)
Conditions: 786-0 RCC cells HIF-2a reporter, luciferase luminescence, overnight; at 18.8 µM; hits give high values

Row | SMILES | inhibition
1 | CCC1Oc2ccccc2N(CC(=O)NCCCN2CCN(CC)CC2)C1=O (stereo unspecified) | 4.83%
2 | O=C1C=C(c2ccc(Cl)cc2)C(=O)N1Nc1ccccc1 | 64.8% (active)
3 | O=C(c1ccccc1)c1cccn1CC(=O)N1CCN(c2ccc(F)cc2)CC1 | 12.9%
4 | COc1cc(C(O)c2nc(-c3cccc(C(=O)O)c3)cs2)ccc1F (stereo unspecified) | -9.8%
5 | CCOC(=O)C(=Cc1ccccc1)C(=O)c1ccccc1 | 86.9% (active)
6 | CCN(CC)CC(=O)Nc1sc2c(c1C(=O)c1ccccc1C)CCC2 | 31.1%
7 | O=C(C[n+]1ccc2c(c1)nnn2-c1ccccc1)c1ccc(Cl)cc1 | -14.6%
8 | C[C@@H]1CN([C@@H](C)CO)C(=O)c2cccc(NS(=O)(=O)c3ccc(F)cc3)c2O[C@H]1CN(C)C(=O)NC1CCCCC1 | -10.3%
9 | Cc1c(NC(=O)C(C)OC(=O)c2cc3c4ccccc4n(C)c3s2)c(=O)n(-c2ccccc2)n1C (stereo unspecified) | 4.75%
10 | Cc1ccc(C2=NN(C(=O)COc3ncnc4ccccc34)C(c3ccco3)C2)cc1 (stereo unspecified) | 6.33%
11 | Cc1cccc(NC(=O)c2nc(S(=O)(=O)Cc3ccccc3)ncc2Cl)c1 | 86.7% (active)
12 | COCc1cc(=O)n2[nH]c(C)c(-c3ccccc3)c2n1 | 11.1%
13 | O=[N+]([O-])c1c(NCCO)cc(Sc2nc3ccccc3s2)c2nonc12 | 87% (active)
14 | CCOC(=O)c1c(C)oc(C)c(C(=O)OCC)c1=O | 0.843%
15 | C[C@@H](NC(=O)[C@@H]1Cc2ccccc2CN1)C(=O)NC1CCCC1 | -3.06%
16 | CCOC(=O)c1sc(/N=C/C2=C(O)CC(C)(C)CC2=O)c(C(=O)OCC)c1C | -268%
17 | Cc1cc(Cl)c(S(=O)(=O)NCCC(=O)O)cc1OCC(N)=O | 0.473%
18 | Cc1cccc(C(=O)Nc2ccc(C(=O)/C=C/c3cccs3)cc2)c1 | -134%
19 | CCc1ccc(-c2cc(C)no2)cc1S(=O)(=O)NCCc1ccc(S(N)(=O)=O)cc1 | 9.29%
20 | CCC(=O)Nc1ccc(C(=O)CSc2nnc(CNc3ccc(Cl)cc3)o2)cc1OC | 14.6%
21 | O=C(O)c1ccc(N/N=C/c2ccc3ncccc3c2)cc1 | 54.5% (active)
22 | O=C(OCN1C(=O)c2ccccc2C1=O)/C(=C\c1ccco1)NC(=O)c1ccccc1 | 1.64%
23 | Cc1ccc(OCC(=O)c2cc(C)n(Cc3ccco3)c2C)c([N+](=O)[O-])n1 | 48.1% (active)

Row | SMILES | inhibition
24 | Cc1cccc2sc(N(CCCN(C)C)C(=O)CCS(=O)(=O)c3ccccc3)nc12 | 56.1% (active)
25 | COc1ccc(N2CCN(C(=O)COC(=O)c3cccc(S(=O)(=O)Nc4ccccc4OC)c3)CC2)cc1 | 12.6%
26 | Cc1ccc(-c2noc(-c3ccccc3C(=O)NCC3CCCO3)n2)cc1 (stereo unspecified) | -126%
27 | Cc1c(Cl)cccc1NC(=O)CCC(=O)N/N=C/c1ccco1 | 6.46%
28 | N#C/C(=C(\O)CCl)c1nnc2n1CCCCC2 | -5.99%
29 | O=[N+]([O-])c1ccc(CN2CC(N3CC=CC3)CS2(=O)=O)cc1 (stereo unspecified) | 3.7%
30 | CCc1ccc(Oc2nc([N+](=O)[O-])nn2C)cc1 | -0.728%
31 | Cc1ccc(CC(=O)N(C)CC(=O)N(CC(C)C)c2c(N)n(CC(C)C)c(=O)[nH]c2=O)cc1C | 10.3%
32 | Cc1ccc(S(=O)(=O)N(CC(=O)Nc2cccc([N+](=O)[O-])c2)Cc2ccc(Cl)cc2)cc1 | 8.15%
33 | COCCNc1ncnc2c1ncn2[C@H]1CN(Cc2ccc(OC)cc2)C[C@@H](CO)O1 | -2.96%
34 | CC1CCc2sc3nc(N4CCN(CCO)CC4)n4ncnc4c3c2C1 (stereo unspecified) | -149%
35 | COc1ccc(CCNS(=O)(=O)c2ccc(F)cc2)cc1OC | 9.4%
36 | Cc1ccc(NC(=O)N2CCC(C(=O)NCc3ccc(F)cc3)CC2)cc1 | 11.1%
37 | O=C1/C(=C\c2ccc([N+](=O)[O-])cc2)CS(=O)(=O)C/C1=C/c1ccc([N+](=O)[O-])cc1 | 92.6% (active)
38 | COc1ccc(CC(N)c2csc(NC(=O)Nc3ccc(C(C)C)cc3)n2)cc1 (stereo unspecified) | 91.1% (active)
39 | CC(=O)c1cccc(-c2cnc3c(NC=O)cc(-c4ccc(N(C)C)cc4)cn23)c1 | -15.5%
40 | COc1ccc(-c2cnc3c(c2)C(=O)N([C@H](C)CO)C[C@@H](C)[C@H](CN(C)Cc2ccccc2)O3)cc1 | -3.08%
41 | Cc1ccc(Cc2cncc(O)c2)cc1S(=O)(=O)O | 9.79%
42 | Cc1ccc(NNC(=O)c2cccs2)cc1Cl | -22.8%
43 | O=C1CCC(CCC(=O)N2CCCC(C(=O)c3ccc(Cl)cc3)C2)=NN1 (stereo unspecified) | -12.6%
44 | CSC1=NCCN1C(=O)c1ccc(S(=O)(=O)N2CCOCC2)cc1 | 4.81%
45 | COc1ccc(NC(=O)CCCN2C(=O)C(c3ccccc3)Oc3cccnc32)cc1 (stereo unspecified) | 0.775%
46 | O=C(Nc1ccc2c(c1)OCO2)C1CC1(Cl)Cl (stereo unspecified) | -154%
